Measurements from PubChem BioAssay AID1851 (National Center for Advancing Translational Sciences (NCATS), 2009).
Hit rate of the full screen: of about 16,000 compounds, about 2,600 (16%) were called active. About 20% were inconclusive and are not listed. Calls follow the shape of the dose curve; as a rule, active = well fitted curve in the direction sought with a large enough effect; inconclusive = small, poorly fitted or top-dose-only effect, or effect the other way; inactive = no such curve, though single readings can be large or run the other way. Not all results are given here.

The compounds below were run against Cytochrome P450 2D6 (Homo sapiens) (UniProt P10635) (assay: Cytochrome panel assay with activity outcomes). Settings: recombinant CYP, pro-luciferin dealkylation, luminescence, p450-cyp2d6; series mostly up to 57.1 µM; activity, negative = inhibition: at the top concentration.
% is scaled to controls: 0 for no effect and ±100 for the full control effect.

Chain of Cytochrome P450 2D6 (Homo sapiens) (P10635 whole entry, looked up): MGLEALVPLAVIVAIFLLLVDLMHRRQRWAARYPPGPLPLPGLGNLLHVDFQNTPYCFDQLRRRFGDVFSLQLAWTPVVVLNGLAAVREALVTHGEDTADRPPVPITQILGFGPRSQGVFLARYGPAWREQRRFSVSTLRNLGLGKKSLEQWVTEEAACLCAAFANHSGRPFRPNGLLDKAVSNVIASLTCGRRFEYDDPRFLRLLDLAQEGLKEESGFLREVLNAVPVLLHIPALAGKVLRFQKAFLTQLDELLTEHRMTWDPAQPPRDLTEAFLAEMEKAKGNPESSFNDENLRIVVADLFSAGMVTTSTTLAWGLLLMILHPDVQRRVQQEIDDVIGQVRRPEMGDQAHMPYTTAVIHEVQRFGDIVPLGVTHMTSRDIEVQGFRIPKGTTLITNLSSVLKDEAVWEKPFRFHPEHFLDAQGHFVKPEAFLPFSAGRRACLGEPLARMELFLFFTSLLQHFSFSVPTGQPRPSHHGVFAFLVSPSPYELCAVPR

Structure (SMILES) | activity, negative = inhibition | AC50
COc1ccc(/C=C(\C#N)C(=O)NCC2CCCO2)cc1OC (centres undefined) | -7.32% (inactive) | –
CC(=O)NN1C(=O)c2ccc(Oc3ccc([N+](=O)[O-])cc3)cc2C1=O | -5.87% (inactive) | –
CCOC(=O)C1CN(S(=O)(=O)c2cccc(C(F)(F)F)c2)c2cc(CC(=O)OC)ccc2O1 (centres undefined) | -21.1% (inactive) | –
O=c1c(-c2ccc(F)cc2)nc2cnc(N3CCNCC3)nc2n1-c1ccccc1 | -8.75% (inactive) | –
O=C(Nc1ccc(F)cc1F)c1cccn1-c1ncc(C(F)(F)F)cc1Cl | 17.2% (inactive) | –
COc1cccc(C2C3(C#N)C(N)=NC(OC)(OC)C23C#N)c1 (centres undefined) | -23.1% (inactive) | –
O=C1CC(=O)C(n2cncn2)C(c2cccc(Cl)c2)C1 (centres undefined) | -36.4% (inactive) | –
C=CCn1c(SCc2ccc3c(c2)OCO3)nc2scc(-c3ccco3)c2c1=O | -7.87% (inactive) | –
CSC(N)=NCCC[C@@H](N)C(=O)O | 4.74% (inactive) | –
O=C(CN(Cc1ccccc1Cl)C(=O)c1ccc(CN2CCOCC2)o1)NCC1CCCO1 (centres undefined) | – | 7.08 µM (active)
C/C(CCc1ccc2c(c1)OCO2)=N\N=C1\NC(=O)CC(C(=O)Nc2ccccc2)S1 (centres undefined) | – | 8.91 µM (active)
CCC(c1nnnn1CCOC)N1CCN(C(=O)c2ccco2)CC1 (centres undefined) | -6.06% (inactive) | –
O=c1cc(N2CCN(c3cccc(Cl)c3)CC2)[nH]c(=O)n1C1CCCCC1 | -5.39% (inactive) | –
C[C@@H]1/C=C\CC(=O)OC[C@H](C)C(=O)N[C@@H](C)C(=O)OC1 | -1.56% [at 11.4 µM] (inactive) | –
CCCCN(C)CCCNC(=O)c1ccc(N2CCCC2=O)cc1 | 6.53% (inactive) | –
COc1cccc(Nc2ncc3nc(-c4cn(C)c5ccccc45)c(=O)n(CCC#N)c3n2)c1 | -4.27% (inactive) | –
COC(=O)c1ccccc1NC(=O)c1ccc(F)cc1 | – | 5.01 µM (active)
CCc1cc2c(=O)n(-c3ccccc3)c(=S)[nH]c2s1 | -4.86% (inactive) | –
CN(C)C(N)=NCCC[C@H](N)C(=O)O | 1.55% (inactive) | –
NS(=O)(=O)c1ccc(N=Nc2c(O)c(C(=O)O)cc3ccccc23)cc1 | 14.9% [at 11.4 µM] (inactive) | –
CCOc1ccc(OCCOc2ncnc3ccccc23)cc1 | -9.19% (inactive) | –
Cc1cccc(C(=O)NCN2CCN(c3ccccc3C#N)CC2)c1 | -0.838% (inactive) | –

Structure (SMILES) | activity, negative = inhibition | AC50
O=C(c1ccc(Br)cc1)c1cc([N+](=O)[O-])ccc1N1CCCCC1 | -4.02% (inactive) | –
CC(Oc1ccc(O)cc1)(P(=O)(O)O)P(=O)(O)O | 13.1% (inactive) | –
CCc1nc2cc(CC(=O)O)ccc2o1 | 3.13% (inactive) | –
CN1/C(=C/C=C(/C#N)C(N)=O)C(C)(C)c2ccccc21 | -25.7% (inactive) | –
Cc1ccccc1NC(=O)CSc1nnc(-c2ccccc2)n1-c1ccccc1 | – | 1.78 µM (active)
CCCOc1ccc(/C=C/C(=O)Nc2ccc([N+](=O)[O-])cc2C)cc1OC | 3.41% (inactive) | –
Cc1ccc2nc(NC(=O)COC(=O)CSc3nc(C)cc(C)n3)sc2c1 | -23.1% (inactive) | –
CC(Cc1ccccc1)N/C=C1\CC(=O)NC1=O (centres undefined) | 8.16% (inactive) | –
CC(=O)OC[C@H]1O[C@@H](O/N=C\[C@@H](C)[C@H](OCc2ccccc2)C(C)C)[C@H](OC(C)=O)[C@@H](OC(C)=O)[C@H]1OC(C)=O | – | 3.98 µM (active)
Cc1ncc(CSC(=N)N)n1Cc1ccccc1 | -11.5% [at 11.4 µM] (inactive) | –
CCOC(=O)Cc1csc(NC(=S)NC(=O)c2ccc(F)cc2)n1 | 3.85% (inactive) | –
Cc1nc(N2CCOCC2)nc(N2CCN(c3ccccc3)CC2)c1[N+](=O)[O-] | -19.2% (inactive) | –
O=C(Oc1ccc2ccccc2c1Br)N1CCCCCC1 | -20.5% (inactive) | –
Fc1ccc(COc2ccc(Br)cc2CNCc2ccncc2)cc1 | – | 0.126 µM (active)
COc1ccc(-n2nc3cc(C)c(NC(=S)NC(=O)c4ccccc4C)cc3n2)cc1 | 6.83% (inactive) | –
COc1ccc(C(=O)Nc2cc(C(C)=O)c(/C=C/N(C)C)oc2=O)cc1 | -2.29% (inactive) | –
CC(=O)NCCNc1ncnc2ccc(-c3ccccc3C#N)cc12 | -9.82% (inactive) | –
CCCCNC(=S)NNC(=O)CCn1nc(C)c(Br)c1C | -1.01% (inactive) | –
CCn1c(/C=C2/C(=O)N(C)c3ccccc32)nc2ccccc2c1=O | 25% (inactive) | –
COc1cccc(C2C3=C(CC(C)(C)CC3=O)OC(N)=C2[N+](=O)[O-])c1 (centres undefined) | 5.32% (inactive) | –
Cc1ccc(-n2ccc(=O)c(-c3ccnc(SCc4cccc(Cl)c4)n3)n2)cc1 | -22.4% (inactive) | –
CCCC[C@@H]1C[C@H]1C(NC(=O)c1cccs1)c1ccc(C(F)(F)F)cc1 (some centres undefined) | 3.39% (inactive) | –

Structure (SMILES) | activity, negative = inhibition | AC50
O=C(NC1CCCCC1)C(c1ccccc1)N1CCOCC1 (centres undefined) | 0.959% (inactive) | –
CNC(=O)c1sc(-c2cccnc2)nc1C | 1.87% (inactive) | –
O=C(CSCc1ccccc1)Nc1cccc(C(=O)Nc2ccccc2C(=O)O)c1 | -0.0467% (inactive) | –
Cn1cccc1C(=O)N1CCC2(CC1)CN(Cc1ccc(C#N)cc1)C2 | 4.08% (inactive) | –
COc1cccc2[nH]c3c(N4CC(C)CC(C)C4)ncnc3c12 (centres undefined) | – | 2 µM (active)
CC(=O)[C@@H]1CC[C@@H]2[C@@H]3C[C@H](C)C4=CC(=O)CC[C@@]4(C)[C@H]3[C@H](O)C[C@]21C | -5.2% [at 25.6 µM] (inactive) | –
Cc1ccc(-c2nc3c(=O)n(C)c4ccccc4c3o2)cc1 | -0.939% (inactive) | –
O=C(c1cccc(F)c1)N1CCC2(CCCN(c3ccccc3)C2)CC1 | -3.85% (inactive) | –
COCCn1c(=S)[nH]c2cc(C(=O)NC(C)C)ccc2c1=O | 18.7% (inactive) | –
C/C(=N\NC(=O)c1[nH]c2c([N+](=O)[O-])cc(C)cc2c1-c1ccccc1)c1cccnc1 | -15.9% (inactive) | –
CCCNC(=O)OC[C@H]1O[C@@H](CCO/N=C2/[C@H]3O[C@@H]3[C@@H](O)[C@H]3[C@H]2CCn2c(=O)n(-c4ccccc4)c(=O)n23)C=C[C@@H]1Oc1ccc(OC)cc1 | 10.6% [at 11.4 µM] (inactive) | –
O=C(Nc1ccn(Cc2ccccc2F)n1)c1ccc(COc2cc(Cl)ccc2Cl)o1 | -11.3% (inactive) | –
COc1ccc(NC(=O)N2CC[C@@]3(CCCN(S(C)(=O)=O)C3)C2)cc1 | 20.3% (inactive) | –
N[C@H](C(=O)O)[C@@H](O)c1cnc[nH]1 | 10.8% [at 11.4 µM] (inactive) | –
COc1ccc(Cl)cc1NC(=O)NCCCl | 10.6% (inactive) | –
c1cncc(-c2cc(-n3ccnc3)ncn2)c1 | – | 15.8 µM (active)
O=S(=O)(O)c1cc(N=[N+]([O-])c2cc(S(=O)(=O)O)c3ccccc3c2)cc2ccccc12 | -20.1% [at 11.4 µM] (inactive) | –
O=C(COc1ccc(Cl)cc1)N1CCN(Cc2ccc3c(c2)OCO3)CC1 | – | 0.2 µM (active)
c1ccc(C(c2ccccc2)N2CCC3(CCNCC3)CC2)cc1 | -18.5% (inactive) | –
CN(C)Cc1ccccc1-c1cc(N(C)Cc2ccco2)ncn1 | – | 7.94 µM (active)
